Results filed as inconclusive are left out. Activity calls are given as the source filed them. The calls were made as follows: active = hit-call score of the fitted dose curve at least 0.9, where 1 is the maximum; inconclusive = response in the unintended direction; inactive = score below 0.9.
Each compound was assayed against human Vitamin D Receptor (VDR), VDR (gene 7421) (UniProt P11473) (assay: ATG_VDR_TRANS: Attagene TRANS-FACTORIAL HepG2 Assay for human Vitamin D Receptor (VDR) (AID 2283022)).
Sequence of human Vitamin D Receptor (VDR), VDR (gene 7421) (P11473 whole entry, looked up, the tested form may be a part): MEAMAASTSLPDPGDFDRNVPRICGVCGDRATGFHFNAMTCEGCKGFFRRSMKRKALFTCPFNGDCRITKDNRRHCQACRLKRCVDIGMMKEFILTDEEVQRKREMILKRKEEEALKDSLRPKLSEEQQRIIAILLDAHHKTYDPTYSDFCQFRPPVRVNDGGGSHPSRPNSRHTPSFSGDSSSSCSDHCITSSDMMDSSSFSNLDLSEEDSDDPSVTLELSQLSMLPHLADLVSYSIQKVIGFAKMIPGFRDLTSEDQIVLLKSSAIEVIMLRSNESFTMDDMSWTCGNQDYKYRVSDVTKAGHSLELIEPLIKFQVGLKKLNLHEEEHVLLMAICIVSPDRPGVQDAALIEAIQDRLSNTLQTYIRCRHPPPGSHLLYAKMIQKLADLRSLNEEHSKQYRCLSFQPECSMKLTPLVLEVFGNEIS
Summary of the method: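 Transactivation by an exogenous VDR-Gal4 chimera in transiently transfected HepG2 cells was measured as reporter transcript level 24 hours after chemical treatment. RT-PCR products were analysed by capillary electrophoresis and fitted in the positive direction relative to DMSO.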
CCCCCC[C@@H](O)C/C=C\CCCCCCCC(=O)OCC(O)CO (some centres undefined) was tested, and the outcome was “inactive”. In the case of CC(C)(CO)C(O)C(=O)NCCCO (centres undefined), the outcome is reported as “inactive”. C=C(C)C(=O)OCCOC(=O)C(=C)C was tested, and the outcome was “inactive”. For OCCCc1ccccc1, the outcome was “inactive”. With CC(C=O)c1ccccc1 (centres undefined) the outcome was “inactive”. For O=C(Nc1ccccc1)c1cc(Cl)ccc1O, the outcome was “inactive”. In the case of CC(=O)OCC=C(C)C, the outcome is reported as “inactive”. For Nc1ccc(C(=O)OCCCOC(=O)c2ccc(N)cc2)cc1, the outcome was “inactive”. For CCN1CCCC1=O, the outcome was “inactive”. In the case of CCOB(OCC)OCC, the outcome is reported as “inactive”. In the case of C=Cc1ccc(OC(C)=O)cc1, the outcome is reported as “inactive”. O=C(O)CC(C(=O)O)S(=O)(=O)O (centres undefined) was tested, and the outcome was “inactive”. For COC(Cc1ccccc1)OC, the outcome was “inactive”. For Cc1cccc(C(C)(C)C)c1O, the outcome was “inactive”. In the case of Cc1ccccc1CCO, the outcome is reported as “inactive”. In the case of CCCCCCCCCCCCC, the outcome is reported as “inactive”. For CC(C)C(=O)OCCOc1ccccc1, the outcome was “inactive”. For O=C(C=Cc1ccccc1)OCCc1ccccc1, the outcome was “inactive”. For CCCCCCO, the outcome was “inactive”. CC(=O)CCC1=C(C)CCCC1(C)C was tested, and the outcome was “inactive”. For Nc1ccnc(=O)[nH]1, the outcome was “inactive”. CC(=O)/C=C/C1C(C)=CCCC1(C)C (centres undefined) was tested, and the outcome was “inactive”. O=C(O[C@@H]1Cc2c(O)cc(O)cc2O[C@@H]1c1cc(O)c(O)c(O)c1)c1cc(O)c(O)c(O)c1 was tested, and the outcome was “inactive”. In the case of CC(C)(CO)COC(=O)C(C)(C)CO, the outcome is reported as “inactive”. COC(C=C(C)CCC=C(C)C)OC was tested, and the outcome was “inactive”. In the case of CC1(C)[C@@H]2CC[C@@]1(C)C(=O)C2, the outcome is reported as “inactive”. In the case of O=C(Cl)c1ccc(C(=O)Cl)cc1, the outcome is reported as “inactive”. CCOC(=O)c1ccc(C)cc1 was tested, and the outcome was “inactive”. In the case of CC(C)CCOCc1ccccc1, the outcome is reported as “inactive”. With CC1(C)C(=O)N(CO)C(=O)N1CO the outcome was “inactive”. In the case of CCCCNS(=O)(=O)c1ccccc1, the outcome is reported as “inactive”. With c1ccc2cnccc2c1 the outcome was “inactive”. CC(=O)CCC=C(C)C was tested, and the outcome was “inactive”. With CC(=O)c1ccc(S(=O)(=O)NC(=O)NC2CCCCC2)cc1 the outcome was “inactive”.
